Only some compounds are listed: those with a hit (about 3.4% of all), similar ones and a draw of the others.
Mito fusion yeast: blocks mitochondrial division or promotes mitochondrial fusion | actives 0.23% (n = 320,000) | AID 485298 | Potency, µM (top dose mostly 46.1 µM), actives largely listed as activators | S. cerevisiae fusion-defective mutant growth rescue, CellTiterGlo 48 h; also: nearly all actives have a fitted effect of over 45% in size
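S. cerevisiae fusion-defective temperature-sensitive mutants (e.g. fzo1-1, mgm1-5) grown 48 h at 37C in YPEG (ethanol/glycerol non-fermentable) medium with 23 nl compound per well; growth rescue read as CellTiterGlo luminescence.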
KAT2A inh: blocks human GCN5L2 histone acetyltransferase; Q92830; GCN5L2 HAT assay, ThioGlo1 CoA-SH fluorescence; Potency, µM (titrated, usually from 58.9 µM), hits mostly inhibitors; actives 0.21% (n = 390,000); AID 504327
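GCN5L2 (20 nM) in 50mM HEPES pH 7.5, 0.1mM EDTA, 0.01% Tween-20 preincubated 15 min with compounds at room temperature. Reaction started with H3(1-25) 75uM, acetyl-CoA 70uM, ThioGlo1 50uM; CoA-thiol fluorescence (Ex340/Em540) read at 0 and 20 min.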
GLS inhibitor: inhibitors of human glutaminase (GLS); GLS enzymatic activity, qHTS titration; AID 624170; O94925; actives 0.21% (n = 410,000); Potency, µM (titrated, usually from 45.5 µM), hits mostly inhibitors
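Coupled fluorescence readout: glutamate oxidase/HRP/Amplex Red detect glutamate formed by hKGA from L-glutamine (1 mM solution added). Buffer 45 mM KH2PO4 pH 8.2, 0.02% Tween-20; reads at t0 and 30 min RT.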
PKM2 activator: increases activity of human pyruvate kinase M2 | P14618 | purified PKM2, Kinase-Glo ATP luminescence, activation; response scale: 0% is enzyme alone, no compound | Potency, µM (highest dose often 57.5 µM), actives largely listed as activators | actives 0.34% (n = 260,000); also: nearly all actives have a fitted effect of over 55% in size
Target sequence (P14618 whole entry, looked up): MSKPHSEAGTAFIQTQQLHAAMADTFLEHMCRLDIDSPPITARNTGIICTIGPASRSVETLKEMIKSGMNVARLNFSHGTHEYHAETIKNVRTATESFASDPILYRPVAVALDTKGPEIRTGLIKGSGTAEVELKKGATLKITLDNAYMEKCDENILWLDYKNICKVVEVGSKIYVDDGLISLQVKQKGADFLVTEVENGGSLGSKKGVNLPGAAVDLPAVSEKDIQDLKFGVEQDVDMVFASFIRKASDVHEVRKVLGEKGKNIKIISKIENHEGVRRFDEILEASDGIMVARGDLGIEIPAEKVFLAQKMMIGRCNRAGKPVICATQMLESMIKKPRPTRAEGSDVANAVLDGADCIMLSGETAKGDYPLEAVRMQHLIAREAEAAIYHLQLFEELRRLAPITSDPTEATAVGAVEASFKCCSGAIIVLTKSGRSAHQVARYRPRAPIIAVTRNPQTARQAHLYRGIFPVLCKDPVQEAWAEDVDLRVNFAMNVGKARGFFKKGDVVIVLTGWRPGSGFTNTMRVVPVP
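hPK-M2, >95% pure; 0.1 mM ADP / 0.5 mM PEP final; imidazole pH7.2 buffer w/ 7 mM MgCl2, 50 mM KCl; 1 h RT; Kinase-Glo lum. Intermediate enzyme activity for dual inhibitor/activator qHTS.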
VDR inhibitor: blocks the human vitamin D receptor; P11473; VDR-SRC2-3 peptide fluorescence polarization, 2 h; Potency, µM, most hits filed as inhibitors; actives 0.93% (n = 400,000); AID 504847
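The screen uses fluorescence polarization to detect compounds that interfere with recruitment of the SRC2-3 coactivator peptide to VDR; plates are read after 2 h at room temperature.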
PLK1 PBD block: PLK1 (human) polo-box domain binding inhibition; Potency, µM, most hits filed as inhibitors; actives 2.8% (n = 360,000); AID 720504; Plk1 PBD binding of FITC phosphopeptide, fluorescence polarization; P53350; also: series mostly up to about 57 µM; nearly all actives have a fitted effect of over 65% in size
Of the large screens only hits and unclear results are named; the others gave an inactive call; ! = repeats disagree. Calls follow the shape of the dose curve; as a rule, active = well fitted curve in the direction sought with a large enough effect; inconclusive = small, poorly fitted or top-dose-only effect, or another doubt; inactive = no such curve, though single readings can be large; an effect the other way counts as inactive or inconclusive.

CC1Cn2cc(C(=O)Nc3cccc(C(F)(F)F)c3)c(=O)c3c(Cl)ccc(c32)O1 (stereo not drawn)	none (no result: Mito fusion yeast, PKM2 activator, PLK1 PBD block)
c1ccc(CSc2ncnc3sccc23)cc1	PKM2 activator inconclusive
C=CCn1c(NS(=O)(=O)c2ccccc2)c(S(=O)(=O)c2ccc(C)cc2)c2nc3ccccc3nc21	KAT2A inh inconclusive, VDR inhibitor inconclusive, PLK1 PBD block inconclusive
Cc1ccc([C@H]2C(C(=O)O)=CC[C@@H](c3ccc(C(C)C)cc3)N2S(=O)(=O)c2ccc(C)cc2)cc1	KAT2A inh inconclusive, PLK1 PBD block 24µM (no result: Mito fusion yeast, PKM2 activator)
CCC1(c2ccccc2)NC(=O)N(CC(=O)Nc2ccc3c(c2)CCC3)C1=O (stereo not drawn)	none (no result: Mito fusion yeast, KAT2A inh, PKM2 activator, VDR inhibitor)
O=S(=O)(/N=C(/NC(=S)Nc1ccccc1)c1ccccc1)c1ccc(Cl)cc1	VDR inhibitor inconclusive, PLK1 PBD block 11.9µM
O=c1c(-c2cc(F)cc(F)c2)nc2cnc(N3CCOCC3)nc2n1-c1ccccc1	KAT2A inh inconclusive (no result: Mito fusion yeast, GLS inhibitor, PKM2 activator, PLK1 PBD block)
Cc1cc2c3c(cccc3n1)C(=O)c1ccccc1-2	none (no result: Mito fusion yeast, KAT2A inh, GLS inhibitor, PKM2 activator, PLK1 PBD block)
CC(=O)N1CCN(C2=NC(=O)/C(=C/c3ccc(OS(=O)(=O)c4ccccc4)cc3)S2)CC1	VDR inhibitor 50µM (no result: PKM2 activator)
O=C1C=C(C2OC(CO)C(O)C2O)C(=O)N1 (stereo not drawn)	VDR inhibitor 40µM, PLK1 PBD block inconclusive (no result: Mito fusion yeast, KAT2A inh, PKM2 activator)
O=C(COC(=O)CCc1nc2ccccc2c(=O)[nH]1)Nc1ccccc1	GLS inhibitor inconclusive (no result: Mito fusion yeast, PKM2 activator)
O=C(c1cc(N2C(=O)C3C4CCC(C4)C3C2=O)ccc1Cl)N1CCN(c2ccc(F)cc2)CC1 (stereo not drawn)	Mito fusion yeast 5.6µM
COc1ccc(N)c2c1C(=O)c1ccccc1C2=O	VDR inhibitor inconclusive
COc1ccc(CC(=O)Nc2c(C(=O)Nc3ccccc3F)oc3ccccc23)cc1	none (no result: Mito fusion yeast, PKM2 activator, PLK1 PBD block)
Cc1cccc(-n2ccnc2SCC(=O)Nc2nccs2)c1C	PLK1 PBD block 26.7µM
Oc1c(Cl)cc(Cl)c2c1NCCC2	GLS inhibitor 11.2µM, VDR inhibitor 31.6µM, PLK1 PBD block 4.74µM
CCCCn1c(N)c(N(CC(C)C)C(=O)CSc2ccccc2C)c(=O)[nH]c1=O	none (no result: PKM2 activator)
Cc1n[nH]c(=O)c2c(NC(=O)CSc3ccc(F)cc3)oc(C)c12	PLK1 PBD block inconclusive (no result: PKM2 activator)
Cc1ccc(OCCn2cc(/C=C3\C(=O)NN(c4ccccc4)C3=O)c3ccccc32)cc1	none
COc1cc(Cl)c(NS(=O)(=O)c2c(C(=O)N3CCCC3)c(C)n(C)c2C)c(OC)c1	PLK1 PBD block 27µM (no result: PKM2 activator)
O=C(Oc1ccccc1)N1CCC2(CC1)CCN(c1ccncc1)CC2	none (no result: Mito fusion yeast, GLS inhibitor, PKM2 activator, PLK1 PBD block)
Cc1ccc(CSc2nnc(-c3ccc4c(c3)OCO4)o2)cc1	none
COc1cccc(C(C)=NNc2ccc([N+](=O)[O-])cc2[N+](=O)[O-])c1OC	none (no result: Mito fusion yeast, KAT2A inh, PKM2 activator, VDR inhibitor)
COC(=O)[C@@]12CCCCN1[C@H](c1ccc(-c3ccc(OC)cc3)c(OC)c1)[C@@H]1C(=O)N(C)C(=O)[C@@H]12	Mito fusion yeast 12.6µM (no result: PKM2 activator)
NC(=O)c1ccccc1N/C=C/C(=O)c1ccc(Cl)cc1	none
CN(C)C(=S)N=c1ssc(=S)n1Cc1cccnc1	VDR inhibitor 50.1µM, PLK1 PBD block 26.7µM (no result: Mito fusion yeast, KAT2A inh, PKM2 activator)
COc1ccc(CCn2nnc3ccccc3c2=O)cc1OC	none (no result: Mito fusion yeast, KAT2A inh, PKM2 activator, VDR inhibitor)
CC(C)(C)C1CCc2c(sc(NC(=O)C3CC=CCC3C(=O)O)c2C#N)C1 (stereo not drawn)	VDR inhibitor inconclusive, PLK1 PBD block 21µM
Cc1nc(Cl)c2c(n1)NC1=C(O2)C(=O)CCC1	PLK1 PBD block 21µM
O=C(NC1CCN(Cc2ccccc2)CC1)c1ccccc1Cl	none
